Source: PubChem BioAssay (NCATS)
Records with an inconclusive call do not appear. The source made the active and inactive calls. The call rests on the fitted dose curve; in most records, active means well fitted inhibition curve with a large enough effect; inconclusive means small, poorly fitted or top-dose-only effect; inactive means flat fitted curve, though single readings scatter.

How the values were obtained:
Test in all cases: qHTS profiling for inhibitors of Plasmodium falciparum proliferation (AID 504749); further: nearly all actives have a fitted effect of over 60% in size
Settings in all cases: P. falciparum in erythrocytes, SYBR Green DNA, 72 h; series mostly up to 28.7 µM
[1] = system: CP256
In short: (§1)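 Three-day growth assay of blood-stage parasites in erythrocytes (0.3% parasitemia, 2.5% hematocrit) at 37 C, 5% CO2, quantified by SYBR Green DNA staining after overnight detergent lysis.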

[2] = system: CP260
In short: as §1

[3] = system: CP262
In short: as §1

[4] = system: CP265
In short: as §1

[5] = system: CP266
In short: as §1

[6] = system: CP268
In short: as §1

[7] = system: CP269
In short: as §1

[8] = system: CP286
In short: as §1

[9] = system: CP291
In short: as §1

[10] = system: CP297
In short: as §1

Measured: Potency

C[Se]CC[C@H](N)C(=O)O
inactive: all assays above

NC(N)=O
inactive: all assays above

Cc1ncc[nH]1
inactive: all assays above

O=S(=O)(O)CC(S)CS (stereo not given)
inactive: all assays above

FCOC(C(F)(F)F)C(F)(F)F
inactive: all assays above

CCC(Cc1c(I)cc(I)c(O)c1I)C(=O)O (stereo not given)
inactive: all assays above

NC(=O)C1c2ccccc2CCc2ccccc21
inactive: all assays above

CCCC(=O)O
inactive: all assays above

CC/C=C\C/C=C\C/C=C\C/C=C\C/C=C\CCCC(=O)O
inactive: all assays above

CC/C(=C(/CC)c1ccc(OP(=O)(O)O)cc1)c1ccc(OP(=O)(O)O)cc1
inactive: all assays above

CC(C)=CCC/C(C)=C/CC/C(C)=C/CC/C=C(\C)CC/C=C(\C)CCC=C(C)C
inactive: all assays above

CN1c2c(nc(N)[nH]c2=O)NCC1CNc1ccc(C(=O)NC(CCC(=O)O)C(=O)O)cc1 (stereo not given)
inactive: all assays above

OB(O)O
inactive: all assays above

Cc1ccc(S(=O)(=O)NCl)cc1
inactive: all assays above

Nc1ncnc2c1ncn2[C@H]1CC[C@@H](CO)O1
inactive: all assays above

C[C@H](O)CN(C)C
inactive: all assays above

CCCCCCCCCCCC(=O)OCC(O)CO (stereo not given)
inactive: all assays above

Cc1ncc(C[n+]2csc(CCOP(=O)(O)O)c2C)c(N)n1
inactive: all assays above

O=C(O)c1ccc(OCCn2ccnc2)cc1
inactive: all assays above

CCN(CC)CCOc1ccccc1OC
inactive: all assays above

COC(=O)CC[C@H](N)C(=O)O
inactive: all assays above

O=C(O)[C@H]1CN(C/C=C/P(=O)(O)O)CCN1
inactive: all assays above

CCCCCCCCCCCCCCCCCC[N+](C)(C)CCC[Si](OC)(OC)OC
inactive: all assays above
